Experiment [1] is described as follows: qHTS assay to identify small molecule phospholipidosis (PLD) inducers (AID 1259344; active means well fitted curve in the direction sought with a large enough effect; an effect the other way counts as inactive or inconclusive; further: on the % scale 0 is the no-effect control and ±100 the full control effect). In a few lines: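 Read-out is LipidTOX Red fluorescence (ex 595/em 615) imaged in HepG2 cells after 24 h compound exposure at 37 C, with Hoechst nuclear counterstain (ex 352/em 461) allowing per-cell normalisation.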
A short description of experiment [2]: qHTS assay to identify small molecule HDAC inhibitors - cell viability counter screen (AID 1259365). Further: series mostly up to about 92 µM; on the % scale 0 is the no-effect control and ±100 the full control effect; nearly all actives have a fitted effect of over 50% in size. In a few lines: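 After overnight seeding at 1,500 cells per well, wild-type HCT-116 cultures took up compounds in DMSO for 2hr at 37 C. Viable cell content came from luminescence with CellTiter-Glo.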
Experiment [3] can be described thus: qHTS assay to identify small molecule antagonists of the sonic hedgehog signaling (Shh) pathway - cell viability counter screen (AID 1259367). Further: nearly all actives have a fitted effect of over 55% in size. Further: potency means the concentration at half of the fitted maximal effect. Put shortly:
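Fluorescence read-out (CellTiter-Fluor, 1 hr at 37C) taken after 23 hr compound treatment of 3T3 Gli1-Luc cells stimulated with conditioned medium. Cells were seeded at 2,000 per well and pre-incubated 4 hr.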

Experiment [4] is described as follows: qHTS assay to identify small molecule agonists of the sonic hedgehog signaling (Shh) pathway (AID 1259368; calls by dose curve;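 further: NIH/3T3-derived 3T3Gli1-Luc cells carrying a stable Gli1-driven firefly luciferase reporter; series mostly up to about 92 µM; on the % scale 0 is the no-effect control and ±100 the full control effect; nearly all actives have a fitted effect of over 15% in size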). In a few lines: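 Cells of a mouse NIH/3T3 clone stably expressing luciferase under the Gli1 transcriptional response element are exposed to test chemicals for 24 hr at 37 C. Pathway activation is detected as a rise in luminescence.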
A short description of experiment [5]: qHTS assay to identify small molecule antagonists of the sonic hedgehog signaling (Shh) pathway (AID 1259369; calls by dose curve; further: nearly all actives have a fitted effect of over 45% in size; further: potency means the concentration at half of the fitted maximal effect). In a few lines: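 Cells are plated and held 4hr at 37 C, compounds (DMSO) are pinned in, conditioned medium is added to stimulate the pathway, and after 24hr luciferase reagent is added for 30min before luminescence is read.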
Experiment [6] is described as follows: qHTS assay to identify small molecule agonists of the estrogen receptor beta (ER-beta) signaling pathway - cell viability counter screen (AID 1259380). Further: nearly all actives have a fitted effect of over 30% in size. Further: potency means the concentration at half of the fitted maximal effect. On activity change, negative = cytotoxicity: on the % scale 0 is the no-effect control and ±100 the full control effect. Put shortly:
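Cytotoxicity is measured in parallel with the reporter screen: after 16 hr compound exposure at 37C and a 2 hr LiveBLAzer step, CellTiter-Glo is added to the same ER-beta-UAS-bla HEK293T wells and luminescence read after 30 min.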

Experiment [7] can be described thus: qHTS assay to identify small molecule antagonists of the estrogen receptor beta (ER-beta) signaling pathway - cell viability counter screen (AID 1259382). Further: nearly all actives have a fitted effect of over 55% in size. Further: potency means the concentration at half of the fitted maximal effect. In a few lines: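 Cytotoxicity counter screen multiplexed with the beta-lactamase antagonist assay: GripTite HEK293T ER-beta-bla cells were treated 16 hr with test chemicals in the presence of 1nM 17-beta-estradiol, and viability was measured by CellTiter-Glo.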

Experiment [8] addresses Estrogen receptor (Homo sapiens) (UniProt P03372). Kind of experiment: qHTS assay to identify small molecule agonists of the estrogen receptor alpha (ER-alpha) signaling pathway in the presence of an antagonist (AID 1259383; calls by dose curve; further: top concentration of the series differs between compounds; on the % scale 0 is the no-effect control and ±100 the full control effect; nearly all actives have a fitted effect of over 15% in size). Put shortly: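 Agonist-mode confirmation in the presence of the ER antagonist ICI-182,780 at 10.0nM final. Breast-derived VM7Luc4E2 reporter cells were exposed to compounds for 22hr, and ERE-driven luciferase was quantified by luminescence.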

The nature of experiment [9]: qHTS assay to identify small molecule agonists or antagonists of the thyroid stimulating hormone receptor (TSHR) signaling pathway - wild type cell line counter screen (AID 1259384; calls by dose curve; further: on the % scale 0 is the no-effect control and ±100 the full control effect). Put shortly:
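Wild-type Hek293 cells, 800/well, 18 h at 37C, then compound with Ro20-1724 for 30 min RT. cAMP by HTRF (cAMP-d2/anti-cAMP cryptate), 1 h RT, fluorescence read. 15 concentrations, triplicates.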

In experiment [10] the target is Thyrotropin receptor (Homo sapiens) (UniProt P16473). Kind of experiment: qHTS assay to identify small molecule antagonists of the thyroid stimulating hormone receptor (TSHR) signaling pathway (AID 1259385; calls by dose curve; further: on the % scale 0 is the no-effect control and ±100 the full control effect; nearly all actives have a fitted effect of over 20% in size). In a few lines: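 TSHR-HEK293 cells (800/well) plated 18 h, then compounds with Ro20-1724 and TSH at 1.5 ng/mL final, 30 min at room temperature. cAMP quantified by HTRF (cAMP-d2/anti-cAMP-cryptate, 1 h); 15 concentrations in triplicate.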

Experiment [11] is described as follows: qHTS assay to identify small molecule agonists of the estrogen receptor alpha (ER-alpha) signaling pathway in the presence of an antagonist - cell viability counter screen (AID 1259386).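 Further: cells exposed to compounds for 22 h at 37 °C before the viability read; nearly all actives have a fitted effect of over 30% in size.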 Further: potency means the concentration at half of the fitted maximal effect. In a few lines: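 Cytotoxicity was measured in parallel with the ERE-luciferase agonist screen, in the same wells. The cells were VM7Luc4E2, which endogenously express ER-alpha, and treatment was with compounds plus 10.0nM ICI-182,780 for 22hr.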

Experiment [12] is described as follows: qHTS assay to identify small molecule HDAC inhibitors (AID 1259364).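 Further: wild-type HCT-116 cells with endogenous class I/II HDAC activity; top concentration of the series differs between compounds; on the % scale 0 is the no-effect control and ±100 the full control effect; nearly all actives have a fitted effect of over 45% in size.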 In a few lines:
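Cells (HCT-116, wild type) are seeded at 1,500 per well, incubated overnight, treated with compound in DMSO for 2 hr, then developed with HDAC-Glo I/II reagent for 30 min at room temperature.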

A short description of experiment [13]: qHTS assay to identify small molecule agonists of the sonic hedgehog signaling (Shh) pathway - cell viability counter screen (AID 1259366). Further: nearly all actives have a fitted effect of over 50% in size. Further: potency means the concentration at half of the fitted maximal effect. Put shortly:
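Same-well cytotoxicity read. Gli1-Luc reporter 3T3 cells; compounds 24hr, 37C/5% CO2; CellTiter-Fluor fluorescence.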

The nature of experiment [14]: qHTS assay to identify small molecule agonists of the androgen receptor (AR) signaling pathway in the presence of an antagonist - cell viability counter screen (AID 1259379). Further: nearly all actives have a fitted effect of over 25% in size. Further: potency means the concentration at half of the fitted maximal effect. In a few lines:
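Cytotoxicity is assessed by CellTiter-Fluor in MDA-kb2 cells carrying an MMTV-driven luciferase reporter. Cells receive 3.0uM nilutamide plus compounds at 15 concentrations and incubate 16 hr at 37C without CO2 before fluorescence reading.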

Experiment [15] has as its target Estrogen receptor (Homo sapiens) (UniProt P03372). Kind of experiment: qHTS assay to identify small molecule antagonists of the estrogen receptor alpha (ER-alpha) signaling pathway using the BG1 cell line in the presence of 0.1 nM 17-beta-estradiol (AID 1259244). Further: potency means the concentration at half of the fitted maximal effect; nearly all actives have a fitted effect of over 50% in size. Put shortly: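 Antagonist mode: compounds in DMSO are pinned onto VM7Luc4E2 reporter cells, 0.1 nM final 17beta-estradiol is added, and after 22 h at 37C luciferase luminescence is measured with ONE-Glo.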

Experiment [16] addresses Progesterone receptor (Homo sapiens) (UniProt P06401). The experiment can be described thus: qHTS assay to identify small molecule agonists of the progesterone receptor (PR) signaling pathway (AID 1346784; calls by dose curve; further: on the % scale 0 is the no-effect control and ±100 the full control effect; nearly all actives have a fitted effect of over 30% in size). In a few lines: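 Compounds were tested for PR agonism in HEK 293T cells bearing a beta-lactamase gene under UAS control. Treatment lasted 16 hr at 37C; signal came from fluorescence of a FRET substrate.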

The target in experiment [17] is Estrogen receptor beta (Homo sapiens) (UniProt Q92731). The experiment can be described thus: qHTS assay to identify small molecule agonists of the estrogen receptor beta (ER-beta) signaling pathway (AID 1259377; active means well fitted activation curve with a large enough effect in the signal ratio in the repeat runs, not every such curve was filed as active; the % refers to the signal ratio; further: on the % scale 0 is the no-effect control and ±100 the full control effect). Put shortly:
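Read-out: beta-lactamase FRET fluorescence. Cell line: ER-beta-UAS-bla HEK293T in 2% charcoal-stripped FBS. Exposure: 16 hr at 37C. Substrate step: 2 h at room temperature.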

A number with no mark means an inactive call. Records with an inconclusive call do not appear. The source made the active and inactive calls. Unless noted, the call rests on the fitted dose curve; in most records, active means well fitted curve in the direction sought with a large enough effect in the repeat runs; inconclusive means weak or mixed curves; inactive means no such curve, though single readings can be large; an effect the other way counts as inactive or inconclusive.

Progesterone receptor (Homo sapiens), sequence (P06401 whole entry, looked up): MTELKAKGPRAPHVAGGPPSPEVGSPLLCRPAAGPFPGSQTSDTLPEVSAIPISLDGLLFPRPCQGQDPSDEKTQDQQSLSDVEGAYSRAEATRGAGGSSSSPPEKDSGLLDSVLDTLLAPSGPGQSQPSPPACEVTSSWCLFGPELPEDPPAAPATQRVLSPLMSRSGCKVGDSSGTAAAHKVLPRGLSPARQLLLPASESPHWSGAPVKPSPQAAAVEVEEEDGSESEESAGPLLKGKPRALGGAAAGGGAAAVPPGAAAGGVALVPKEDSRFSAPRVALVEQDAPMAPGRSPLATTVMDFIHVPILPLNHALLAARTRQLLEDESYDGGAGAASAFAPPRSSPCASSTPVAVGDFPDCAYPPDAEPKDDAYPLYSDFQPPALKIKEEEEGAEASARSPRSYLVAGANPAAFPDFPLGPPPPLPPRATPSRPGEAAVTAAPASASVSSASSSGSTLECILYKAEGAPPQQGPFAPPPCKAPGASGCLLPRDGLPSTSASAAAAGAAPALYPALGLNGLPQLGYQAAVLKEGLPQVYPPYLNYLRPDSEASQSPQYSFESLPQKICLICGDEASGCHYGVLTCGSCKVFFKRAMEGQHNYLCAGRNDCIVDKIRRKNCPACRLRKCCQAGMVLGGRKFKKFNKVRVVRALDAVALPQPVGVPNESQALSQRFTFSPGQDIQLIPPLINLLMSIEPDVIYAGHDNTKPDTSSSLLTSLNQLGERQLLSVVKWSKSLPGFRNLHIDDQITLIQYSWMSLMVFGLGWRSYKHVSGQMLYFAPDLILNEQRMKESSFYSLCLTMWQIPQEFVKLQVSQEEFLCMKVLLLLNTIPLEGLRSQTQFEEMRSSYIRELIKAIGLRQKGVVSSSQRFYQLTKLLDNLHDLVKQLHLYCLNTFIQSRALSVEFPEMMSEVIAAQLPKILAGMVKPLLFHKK
Thyrotropin receptor (Homo sapiens), sequence (P16473 whole entry, looked up): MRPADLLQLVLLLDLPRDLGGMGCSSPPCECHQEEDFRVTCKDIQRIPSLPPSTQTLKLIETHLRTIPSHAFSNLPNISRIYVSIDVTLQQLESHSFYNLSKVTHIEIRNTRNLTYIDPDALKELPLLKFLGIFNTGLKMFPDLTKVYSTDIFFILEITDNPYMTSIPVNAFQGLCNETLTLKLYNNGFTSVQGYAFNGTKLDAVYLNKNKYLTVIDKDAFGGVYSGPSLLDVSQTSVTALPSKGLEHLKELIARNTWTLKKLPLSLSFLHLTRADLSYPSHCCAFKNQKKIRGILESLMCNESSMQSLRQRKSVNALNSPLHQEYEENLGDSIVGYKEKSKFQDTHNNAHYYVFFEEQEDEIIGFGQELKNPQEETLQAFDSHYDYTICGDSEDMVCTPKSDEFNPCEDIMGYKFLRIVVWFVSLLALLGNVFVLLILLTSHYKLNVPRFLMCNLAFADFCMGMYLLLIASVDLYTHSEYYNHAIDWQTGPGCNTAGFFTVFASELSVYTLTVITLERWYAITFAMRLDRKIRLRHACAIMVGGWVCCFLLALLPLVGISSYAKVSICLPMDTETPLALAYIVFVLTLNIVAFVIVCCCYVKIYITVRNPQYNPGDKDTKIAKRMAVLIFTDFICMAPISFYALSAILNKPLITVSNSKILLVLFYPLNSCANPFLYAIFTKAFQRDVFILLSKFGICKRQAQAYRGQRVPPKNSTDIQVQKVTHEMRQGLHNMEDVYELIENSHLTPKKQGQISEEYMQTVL
Estrogen receptor (Homo sapiens), sequence (P03372 whole entry, looked up): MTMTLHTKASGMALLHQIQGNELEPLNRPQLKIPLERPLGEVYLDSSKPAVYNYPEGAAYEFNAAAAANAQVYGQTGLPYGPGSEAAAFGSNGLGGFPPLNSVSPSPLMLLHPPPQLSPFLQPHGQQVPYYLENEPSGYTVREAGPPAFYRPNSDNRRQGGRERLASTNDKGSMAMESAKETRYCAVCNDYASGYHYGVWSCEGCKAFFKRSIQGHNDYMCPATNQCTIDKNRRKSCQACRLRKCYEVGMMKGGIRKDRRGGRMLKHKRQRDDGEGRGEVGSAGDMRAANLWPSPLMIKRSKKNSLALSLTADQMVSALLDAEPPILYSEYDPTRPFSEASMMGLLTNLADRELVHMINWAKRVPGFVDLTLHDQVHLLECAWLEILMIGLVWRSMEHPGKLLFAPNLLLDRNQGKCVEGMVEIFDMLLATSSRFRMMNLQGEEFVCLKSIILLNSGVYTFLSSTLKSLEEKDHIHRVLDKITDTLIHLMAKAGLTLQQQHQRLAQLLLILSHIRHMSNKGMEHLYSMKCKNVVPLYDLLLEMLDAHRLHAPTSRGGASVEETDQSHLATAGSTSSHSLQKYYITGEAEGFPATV
Estrogen receptor beta (Homo sapiens), sequence (Q92731 whole entry, looked up): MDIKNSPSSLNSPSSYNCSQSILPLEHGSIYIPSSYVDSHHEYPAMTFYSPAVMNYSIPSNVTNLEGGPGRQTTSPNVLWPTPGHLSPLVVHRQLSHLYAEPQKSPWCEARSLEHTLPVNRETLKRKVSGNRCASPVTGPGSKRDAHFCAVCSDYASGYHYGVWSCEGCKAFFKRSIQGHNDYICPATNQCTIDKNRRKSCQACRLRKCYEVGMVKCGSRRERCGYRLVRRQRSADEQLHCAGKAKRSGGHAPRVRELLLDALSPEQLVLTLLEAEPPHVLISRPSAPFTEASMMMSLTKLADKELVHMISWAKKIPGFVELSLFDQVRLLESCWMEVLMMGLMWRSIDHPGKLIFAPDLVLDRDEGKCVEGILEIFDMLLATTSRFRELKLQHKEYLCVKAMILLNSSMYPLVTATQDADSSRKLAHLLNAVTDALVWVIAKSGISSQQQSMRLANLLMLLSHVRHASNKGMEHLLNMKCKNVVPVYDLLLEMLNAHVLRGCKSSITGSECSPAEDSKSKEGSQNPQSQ

`O=c1c(-c2ccccc2)c1-c1ccccc1`: the Potency result in experiment [1], in [2], in experiment [4], in [6], in experiment [7] and in experiment [8] was “inactive” in each case. For the same compound, the Potency entry in experiment [10] and in experiment [11] was “inactive” throughout. Moreover, the Potency in [3] is 11.9 µM (active); in [5], 5.96 µM (active). For the same compound, the outcome in experiment [9] was inactive.
As to `CCCCc1oc2ccc(NS(C)(=O)=O)cc2c1C(=O)c1ccc(OCCCN(CCCC)CCCC)cc1`, the Potency result in experiment [1], in experiment [12], in experiment [2] and in experiment [4] was “inactive” each time. Further, the Potency in experiment [13] is 21.1 µM (active); in experiment [3], 26.6 µM (active); in experiment [5], 2.98 µM (active); in experiment [14], 21.1 µM (active); in [6], 11.9 µM (active); in experiment [7] it was 10.6 µM (active). Further, the Potency in experiment [11] was 33.5 µM (active). The compound was called inactive in experiment [9].
With `Nc1ccccc1O`, the Potency in experiment [15] was 30.2 µM (active); in experiment [3], 19.1 µM (active); in experiment [5], 6.77 µM (active); in [11], 67.7 µM (active). The Potency entry in experiment [2], in [4], in [7], in [8], in experiment [10] and in experiment [16] was “inactive” in each case. Further, in experiment [9], the compound was classed as inactive.
With `NC(=O)CC[C@@H]1NC(=O)[C@H](Cc2ccccc2)NC(=O)[C@H](Cc2ccc(O)cc2)NC(=O)CCSSC[C@@H](C(=O)N2CCC[C@H]2C(=O)N[C@@H](CCCN=C(N)N)C(=O)NCC(N)=O)NC(=O)[C@H](CC(N)=O)NC1=O`, the Potency entry in experiment [1], in [12], in [2], in experiment [3], in [14] and in experiment [6] was “inactive” each time. The Potency entry in [7], in experiment [10] and in [11] was “inactive” throughout. In experiment [9], the call was inactive.
With `CCCC1O[C@@H]2C[C@H]3[C@@H]4CCC5=CC(=O)C=C[C@]5(C)[C@H]4[C@@H](O)C[C@]3(C)[C@]2(C(=O)CO)O1` (stereo not given in full), the Potency entry in [1], in experiment [12], in [2], in [4], in experiment [17] and in [14] was “inactive” throughout. In addition, the Potency entry in experiment [7] and in [11] was “inactive” in each case. Besides, the Potency is 38.6 µM (active) in experiment [3] and 7.7 µM (active) in experiment [5].
In the case of `CCOC(=O)O[C@]1(C(=O)OCCl)CC[C@H]2[C@@H]3CCC4=CC(=O)C=C[C@]4(C)[C@H]3[C@@H](O)C[C@@]21C`, the Potency result in experiment [1], in experiment [12], in experiment [2], in [13], in experiment [3] and in experiment [4] was “inactive” each time. Also, the Potency entry in experiment [17], in experiment [14], in experiment [7] and in experiment [11] was “inactive” throughout. The Potency in experiment [6] is 26.6 µM (active). Also, the call in experiment [9] was inactive.
With `COc1ccc(-c2ccc3cc(C(=O)O)ccc3c2)cc1C12CC3CC(CC(C3)C1)C2`, the Potency entry in experiment [1], in [12], in experiment [2], in experiment [3], in [5] and in experiment [7] was “inactive” in each case. In addition, the Potency entry in [8], in experiment [11] and in experiment [16] was “inactive” in each case. For the same compound, the compound was classed as inactive in [9].
Regarding `O=C(OC[C@H]1O[C@@H](OC(=O)c2cc(O)c(O)c(OC(=O)c3cc(O)c(O)c(O)c3)c2)[C@H](OC(=O)c2cc(O)c(O)c(OC(=O)c3cc(O)c(O)c(O)c3)c2)[C@@H](OC(=O)c2cc(O)c(O)c(OC(=O)c3cc(O)c(O)c(O)c3)c2)[C@@H]1OC(=O)c1cc(O)c(O)c(OC(=O)c2cc(O)c(O)c(O)c2)c1)c1cc(O)c(O)c(OC(=O)c2cc(O)c(O)c(O)c2)c1`, in experiment [1], the Potency result is “inactive”. For the same compound, in experiment [12], the activity change, negative = inhibition was 4.81% [at 19 µM]. Moreover, the results for the activity change, negative = cytotoxicity in [2] and in [7] were -4.93% [at 19 µM] and -6.33% [at 19 µM], respectively. The values for the Potency in experiment [13], in experiment [5] and in [11] were 11.7 µM (active), 5.22 µM (active) and 18.5 µM (active), respectively. The activity change in experiment [4] was -2.95% [at 18.9 µM, stronger effect = higher value]. In addition, the activation in [16] was 2.55% [at 19 µM].
